# In the library only some 3.8% were active in any assay of this set; here they are far more common.
# TGFb SMAD3 inh = inhibitors of TGF-b signaling | HepG2 CAGA-GFP TGF-b/SMAD3 reporter, GFP fluorescence, 18 h; TGF-beta stimulated, 500 pg/mL final | Potency, µM (highest dose often 46.1 µM), for the others: at the highest dose activity, negative = inhibition, most hits filed as inhibitors | AID 588855 | 410,000 tested, 1.2% active; further: on the % scale 0 is the no-effect control and ±100 the full control effect; nearly all actives have a fitted effect of over 65% in size
#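 Inhibition was scored as loss of TGF-beta-induced (500 pg/mL final, 18 hours, 37 degrees C) GFP in HEPG2 cells carrying a CAGA-GFP reporter, in DMEM with 1% FBS. Well GFP was summed per cell; Activity was normalised to unstimulated and stimulated DMSO wells, then concentration-response fitting.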
# HepG2 viability = kills HepG2 cells in TGF-b inhibitor counter-screen; HepG2 CAGA-GFP viability, ATP luminescence, 18 h; Potency, µM (series often up to 46.1 µM), inactives show at the highest dose activity change, negative = cytotoxicity, usual class: cytotoxic; 410,000 tested, 0.76% active; AID 588856
#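 CellTiter-Glo luminescence gave cytotoxicity after 18 hours at 37 degrees C. The cells were HepG2 CAGA-GFP in 1% FBS DMEM, stimulated with 500 pg/mL TGF-beta after compound addition. %Activity was normalised to no-cell wells (complete cell-killing) and DMSO (no toxicity), and curves were fitted and classified.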
# A549 viability = counter-screen for Nrf2 inhibitors: cytotoxicity in A549 cells | A549 ARE-Fluc cells, CellTiter-Fluor viability, 18-24 h | Potency, µM (highest dose often 46 µM), inactives show at the top dose activity change, negative = cytotoxicity, actives largely listed as inhibitors | 390,000 tested, 0.16% active | AID 504648; further: on the % scale 0 is the no-effect control and ±100 the full control effect
#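 A549 ARE-Fluc cells in 5% FBS OPTI-MEM, 5000 cells/well, rested 2 h then exposed to compounds in concentration-response for 18-24 h at 37 °C. Viability by CellTiter-Fluor fluorescence (Ex 405/Em 525) after 30 min; luciferase luminescence (BugLite, 15 min, RT) read afterwards.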
# S2 tox = cell viability loss in ATXN counter-screen. Potency, µM (titrated, usually from 56.7 µM), actives largely listed as cytotoxic. AID 651635. S2 cells (HEK-293 line with an ATXN2-luciferase reporter) viability, CellTiter-Fluor protease fluorescence, 24 h. 400,000 tested, 0.49% active; further: nearly all actives have a fitted effect of over 40% in size
# ATXN2 expr inh = inhibitors of ATXN2 expression; HEK-293 ATXN2-luciferase reporter, luminescence, 24 h; 360,000 tested, 0.72% active; Potency, µM (series often up to 57 µM), inactives show at the top dose activity change, negative = inhibition, usual class: inhibitors; AID 1745845; further: on the % scale 0 is the no-effect control and ±100 the full control effect; nearly all actives have a fitted effect of over 55% in size
#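 qHTS (up to 57 uM final) was run with 24 h compound exposure of reporter cells at 37 °C. Each well was multiplexed: SteadyGlo luminescence measured ATXN2-luciferase expression after a fluorogenic Gly-Phe-AFC viability readout (25 uM final).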
# Nrf2 block = blocks Nrf2 signaling; 360,000 tested, 2.1% active; A549 ARE-Fluc reporter, luciferase luminescence, 18-24 h; AID 504444; Potency, µM (highest dose often 46 µM), for the others: at the highest dose activity change, negative = inhibition, actives largely listed as inhibitors; further: on the % scale 0 is the no-effect control and ±100 the full control effect; nearly all actives have a fitted effect of over 60% in size
#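 In this cell-based qHTS, ARE-driven firefly luciferase in A549 cells reports Nrf2 activity; the luminescent signal after BugLite lysis is the measured value, with a prior CellTiter-Fluor read for cell health.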
# * hit, by the source's call; i = inactive; ? = inconclusive; · = not tested or not shown; ! = not active in a repeat; [ ] = remark or other dose. The call rests on the fitted dose curve; in most records, active means well fitted curve in the direction sought with a large enough effect; inconclusive means small, poorly fitted or top-dose-only effect, or another doubt; inactive means no such curve, though single readings can be large; an effect the other way counts as inactive or inconclusive. Potency means the concentration at half of the fitted maximal effect.
SMILES,TGFb SMAD3 inh,HepG2 viability,A549 viability,S2 tox,ATXN2 expr inh,Nrf2 block
O=C(COc1ccc(/C=N/NC(=O)c2cc3ccccc3o2)cc1Cl)Nc1ccccc1,2µM*,-68.7%,?,8.91µM*,10µM*,?
Cc1[nH]n2c(=O)cc(-c3ccccc3Cl)nc2c1-c1ccccc1,?,-45.8%,-18.0%,i,-24.7%,18.4µM*
CNc1nc(N/N=C/c2cc3c(cc2[N+](=O)[O-])OCO3)nc(Nc2ccccc2)n1,?,15.8µM*,?,28.2µM*,·,18.4µM*
COc1ccc2[nH]c3c(c2c1)CCN1C(=O)C(CC(=O)NC/C=C(\C)CCC=C(C)C)C[C@H](C(=O)N(C(C)C)C(C)C)[C@@]31C (stereo partly drawn),15.8µM*,-103.4%,?,i,2.2%,?
Cc1ccc(OCCn2c(C3CC(=O)N(Cc4ccc(F)cc4)C3)nc3ccccc32)c(C)c1 (stereo not drawn),?,17.8µM*,-0.8%,?,?,23.1µM*
COc1cccc(CN2C(=O)NC(C)(C3CCN(Cc4cc(F)cc(F)c4)CC3)C2=O)c1OC (stereo not drawn),·,·,·,i,·,·
NC(COCc1ccccc1)c1csc(Nc2ccc(C(=O)NCCO)cc2)n1 (stereo not drawn),-0.8%,-4.0%,·,i,-5.1%,·
O=c1c2ccccc2sn1-c1cc(S(=O)(=O)N2CCOCC2)ccc1N1CCOCC1,11.2µM*!,-93.5%,7.2%,i,-13.9%,9.7%
COc1ccc(CNC(=O)CSc2ccc(Br)cc2)cc1OC,-0.8%,-19.8%,1.2%,i,-12.7%,23.1µM*
CCOc1ccc(-c2nc(N)ncc2Oc2ccccc2Br)c(O)c1,?,11.2µM*,-9.8%,i,-6.6%,?
CS(=O)(=O)c1ccc(Nc2nc(C(N)Cc3ccc(F)cc3)cs2)cc1 (stereo not drawn),?,-42.0%,·,i,-19.9%,·
Cc1cc(-c2ccc(C)c(S(=O)(=O)N3CCC(C)CC3)c2)on1,?,-46.5%,12.7%,·,·,?
O=C(c1ccccc1)N(C(=O)c1ccccc1)c1ncnc2c1C(c1ccccc1)c1c(ccc3ccccc13)O2 (stereo not drawn),2.8%,-10.1%,?,i,-7.1%,2.91µM*!
Cc1cccc2nc(-c3ccccn3)c(Nc3ccccc3)n12,?,-40.2%,-25.9%,?,?,10.3µM*
[O-][n+]1c2ccccc2[n+]([O-])c2cc(O)ccc21,-1.9%,-41.5%,-15.3%,?,-47.5%,?
CCCN1CCN(CCCNC(=O)c2cc3c(Cl)nc4ccccc4c3s2)CC1,?,12.6µM*,-9.5%,?,?,13.9%
Cn1c(SCCOc2ccccc2)nnc1-c1ccc(NC(=O)CCc2ccccc2)cc1,-14.6%,-18.0%,·,·,·,·
O=C(CSc1nc2ccccc2c(=O)n1Cc1ccco1)c1ccccc1,-3.1%,-36.2%,14.4%[1.84 µM],i,13.1%,18.4µM*
CCN(CC)c1ccc(S(=O)(=O)N2CCOCC2)cc1NC(=O)CNCc1cccc(Cl)c1,?,-20.5%,?,?,?,25.9µM*
C=CCNc1ncnc2c1[nH]c1ccccc12,-4.9%,-0.2%,-12.7%,i,-19.5%,?
O=C1CNC(=S)N1Cc1ccc(F)cc1,0.8%,-14.6%,1.3%,i,·,8.3%
COCCCNC(=O)c1csc([C@H]2C[C@H](O)[C@@H](CO)O2)n1,14.9%,-0.7%,·,i,1.6%,·
COc1cc(OC)cc(C2=Cc3ccc(OC)cc3C(CC(C)=O)N2c2ccc(C#CCCO)cc2)c1 (stereo not drawn),·,·,·,?,-30.4%,·
CCOc1ccc(C(NC(=O)CC)c2c(O)ccc3ccccc23)cc1 (stereo not drawn),?,-3.4%,-13.5%,i,·,-15.7%
Cc1[nH]n(-c2ccc([N+](=O)[O-])cc2)c(=O)c1C=NCCN1CCN(C(=O)c2cccc(F)c2)CC1,11.1%,7.94µM*,-4.8%,i,5.5%,-5.3%
SMILES,TGFb SMAD3 inh,HepG2 viability,A549 viability,S2 tox,ATXN2 expr inh,Nrf2 block
CCc1cccc(-n2nnc(-c3nc(-c4ccccc4Cl)no3)c2N)c1,2.2%,2.4%,5.6%,·,·,24.4%
Cc1cc(Br)cn2c(Cc3ccccc3C(F)(F)F)c(-c3ccccc3)nc12,·,·,·,i,21.1%,·
CCCCSC(=S)NC1CCS(=O)(=O)C1 (stereo not drawn),-1.9%,-47.7%,?,i,-12.9%,-25.3%
O=C1CC(N2CCN(C/C=C/c3ccccc3)CC2)C(=O)N1CCc1ccccc1 (stereo not drawn),?,-28.6%,0.6%,i,?,9.2µM*
COc1ccc(N2CCN(S(=O)(=O)c3ccc4c(c3)NC(=O)C(C)S4)CC2)cc1 (stereo not drawn),-12.6%,-14.7%,-14.8%,?,-22.5%,-43.5%
CN(C)c1ccc(N=Nc2ccc(/C=C/c3ccnc4ccccc34)cc2)cc1,259.8%,-37.6%,·,·,·,·
Fc1ccc(NC(=S)NNc2ncc(C(F)(F)F)cc2Cl)c(F)c1,?,-131.3%,?,i,14.1µM*,?
COc1ccc(-c2cn[nH]c2-c2ccc(OCc3ccccc3)cc2O)cc1OC,?,-53.9%,-2.2%,?,-26.4%,?
O=C(/C=C/c1ccccc1)Nc1ccc(CN2CCOCC2)cc1,-4.8%,-4.8%,3.0%,i,·,-26.9%
CC(=O)c1cn(CC(=O)Nc2ccccc2C)c2ccccc12,0.0%,-4.8%,-5.5%,i,-21.2%,9.2µM*
CN(Cc1ccccc1)c1nc2c(S(=O)(=O)c3cccc(Cl)c3)nnn2c2ccsc12,-5.2%,-20.6%,2.5%,i,6.3%,?
Cc1ccc2c(c1)/C(=C/c1ccccc1C)C(=O)N2,0.0%,-40.7%,4.4%,?,0.0%,-24.0%
Cn1nc(C(F)(F)F)c(C#N)c1N1CCN(c2ccc(F)cc2)CC1,-1.0%,-31.2%,-3.5%,i,-12.0%,11.6µM*
COc1cccc(N2CCN(C(=O)CN3C(=O)COc4ccc(S(=O)(=O)N5CCC(C)CC5)cc43)CC2)c1,3.9%,2.3%,-2.7%,?,10.6%,10.2%
COc1ccc2[nH]c3c(c2c1)CCN1C(=O)C(CC(=O)NCCC2=CCCCC2)C[C@H](C(=O)N2CCOCC2)[C@@]31C (stereo partly drawn),?,-0.1%,-5.9%,i,0.0%,2.7%
CC(C)N(C(=O)[C@H]1CC(CC(=O)NCc2cccc(C(F)(F)F)c2)C(=O)N2CCc3c([nH]c4ccccc34)[C@]12C)C(C)C (stereo partly drawn),12.6µM*,-91.9%,?,·,?,?
C[C@@H](NC(=O)c1[nH]cnc1C(=O)Nc1ccccc1)c1ccccc1,14.1µM*,-25.8%,-8.4%,?,?,23.1µM*
Cc1cc(-c2nnc(CCC(=O)N3CCN(Cc4cccc(F)c4)CC3)o2)c(C)o1,-25.8%,-15.8%,-0.5%,i,6.9%,9.9%

# Assay outcomes deposited in PubChem by National Center for Advancing Translational Sciences (NCATS).
